Reference: PubChem BioAssay (NCI)
This is part of a sample that, as a whole, favours compounds with a hit. Of some 83,000 tested, about 20% had one in any assay.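 Method: cells in 96-well plates; compound added at one concentration; 48 h incubation; percent growth measured; values under 10 scored active.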 A number with no mark means an inactive call. Activity calls are given as the source filed them.

Columns and labels:
Assay in all cases: NCI-60 one-dose screen, 48 h (100 = growth as untreated, 0 = no growth, -100 = all killed)
Conditions in all cases: 10 µM unless noted
T-47D breast = test system: T-47D breast
BT-549 breast = test system: BT-549 breast
MDA-MB-435 melanoma = test system: MDA-MB-435 melanoma
SW-620 colon = test system: SW-620 colon
MCF7 breast = test system: MCF7 breast
HCT-116 colon = test system: HCT-116 colon
HCC-2998 colon = test system: HCC-2998 colon
KM12 colon = test system: KM12 colon

Structure (SMILES)	growth (T-47D breast)	growth (BT-549 breast)	growth (MDA-MB-435 melanoma)	growth (SW-620 colon)	growth (MCF7 breast)	growth (HCT-116 colon)	growth (HCC-2998 colon)	growth (KM12 colon)
CC(C)(C)c1ccc(-c2nnc(-c3nc4ccccc4nc3Cl)o2)cc1	-70.5% (active)	104%	69%	66.2%	-65.9% (active)	14.2%	98.5%	65.8%
CCn1c(SCC(=O)Nc2cccc(C(=O)/C=C/c3ccc(C)cc3)c2)nc2ccccc2c1=O	70.7%	93.3%	75.4%	51.4%	19.7%	10.8%	78.7%	77.4%
CCc1cccc2c3c(sc12)C(c1ccc(Cl)cc1)C(C#N)=C(/N=C/c1ccc(Cl)cc1)O3 (stereo not given)	25.7%	51.7%	-58.4% (active)	29.3%	15.8%	22.2%	7.72% (active)	13.2%
NS(=O)(=O)c1ccc(Nc2nc(N/N=C/c3ccccn3)nc(Nc3ccccc3)n2)cc1	-18.4% (active)	-20.5% (active)	-84.9% (active)	-17.8% (active)	1.45% (active)	-30% (active)	-74.8% (active)	4.15% (active)
COc1ccc(C(=O)Nc2ncc(Cc3ccccc3Cl)s2)cc1	34.3%	54.8%	-5.1% (active)	25.3%	14.3%	7.77% (active)	6.97% (active)	9.41% (active)
CC(=O)c1ccc(Nc2nc(SCC(C)C)nc(-c3ccc(F)cc3)c2C#N)cc1	106%	110%	111%	110%	114%	108%	119%	104%
O=S(=O)(NC1c2ccccc2C[C@H]1O)c1ccc(Cl)cc1Cl (stereo not given in full)	93.7%	126%	94.1%	102%	95.5%	98.1%	97%	96.3%
Cn1cc(-c2cc(N)n3nc(-c4cn(C)c5ccccc45)cc3n2)c2ccccc21	90%	128%	0.548% (active)	85.9%	44.8%	62.1%	78.5%	72.7%
Nc1ncc(-c2ccc3ncnc(N4CCc5cc(F)c(F)cc54)c3c2)cn1	4.14% (active)	12.3%	30.2%	54.4%	14.4%	28.9%	31.9%	45.3%
CN(Cc1ccccc1)S(=O)(=O)/N=C1\NC(=O)NC1=C(Cl)Cl	56.8%	94.6%	79.6%	-49.5% (active)	12.6%	21.3%	71.8%	4.88% (active)
CCc1ccc(SC2c3ccc(N(CC)CC)cc3Oc3nc(N)c(C#N)c(N)c32)cc1 (stereo not given)	-27.3% (active)	65.9%	-0.759% (active)	-24.8% (active)	-84.9% (active)	-83.1% (active)	-83% (active)	-57.9% (active)
CN(C)CCCOc1ccc2c(c1)CN(C(=O)c1cc(C(=O)N3Cc4cccc(F)c4C3)ccc1O)C2	100%	125%	103%	105%	83.2%	106%	114%	106%
CC1(C)CC[C@]2(C(=O)N3CCOCC3)CC[C@]3(C)C(=CC[C@@H]4[C@@]5(C)C/C(=C/c6ccco6)C(=O)C(C)(C)[C@@H]5CC[C@]43C)[C@@H]2C1	75.7%	97.4%	88.7%	74.1%	64%	62.1%	103%	95.7%
NS(=O)(=O)c1ccc(Nc2nc(SCC(=O)c3ccc(Cl)cc3)nc3c2CCCC3)cc1	13.5%	67.3%	54.4%	40.5%	25.4%	36.8%	21.6%	19.6%
Cc1cccc2c3c(sc12)C(c1ccc(Cl)cc1)c1c(nc(CC(=O)Nc2ccccc2)[nH]c1=O)O3 (stereo not given)	47.9%	77.1%	9.37% (active)	40.9%	38.1%	37.7%	85.7%	37.7%
O=C(NCCN1CCCC1)c1ccc(-c2nc3ccc4[nH]ncc4c3c3c2CCCC3)cc1	23%	-33.4% (active)	12.3%	1.5% (active)	-9.45% (active)	1.82% (active)	-1.05% (active)	1.12% (active)
O=C(CN1CCN(c2cc(=O)n(-c3ccccc3)c3ccccc23)CC1)Nc1nc(-c2ccc(Cl)cc2)cs1	24.3%	46.5%	49.8%	74.3%	20.1%	35.8%	92.4%	64.7%
CCN(CC)c1ccc2c(c1)Oc1nc(N)c(C#N)c(N)c1C2Sc1ccc(C)cc1 (stereo not given)	-41.8% (active)	58.8%	-95.5% (active)	-62.5% (active)	-70.7% (active)	-80.2% (active)	-90.2% (active)	-48.8% (active)
O=C(c1ccc(Cl)cc1)C1[C@H](c2ccc(Cl)cc2)[C@@H](c2ccccc2)NC12C(=O)Nc1ccccc12 (stereo not given in full)	40.1%	96.1%	49.1%	54%	13.2%	26.1%	34.5%	30.7%
NC(N)=Nc1ccc(Oc2ccc(Nc3ccc(Cl)c(C(F)(F)F)c3)cc2)cc1	41.1%	86.1%	40.3%	25.6%	2.64% (active)	11.3%	1.24% (active)	5.94% (active)
COc1ccc2c(c1)c(CC(=O)[Se]CCC#N)c(C)n2C(=O)c1ccc(Cl)cc1	66.7%	-59.8% (active)	-13.4% (active)	2.84% (active)	2.34% (active)	-16.9% (active)	75.6%	26.5%
C=C1CC[C@@H]2[C@]3(C)COC(c4ccccc4)O[C@@H]3CC[C@@]2(C)[C@@H]1C/C=C1/C(=O)OC[C@H]1O (stereo not given in full)	70.6%	63.8%	81.4%	49.7%	46.1%	38.4%	108%	86.1%
N#Cc1cn(Cc2ccc(Cl)cc2Cl)c(C(=O)c2ccc(Br)cc2)c1N	87.8%	108%	95.6%	98.8%	87.2%	101%	108%	99.3%
CCNC(=O)N1CCc2cc(OC)c(OCCc3ccc(OC)cc3)cc2C1c1ccc(OC)cc1C (stereo not given)	42.3%	22.9%	11.4%	21.9%	21.5%	10.5%	19.5%	24.1%
COc1ccc(OC)c(-c2nc(SCC(=O)c3ccc(Br)cc3)nc(Nc3ccc(S(N)(=O)=O)cc3)c2C#N)c1	71.1%	49.4%	-18.6% (active)	36%	28.9%	15.4%	70.9%	20.9%
COC(=O)C[Se]C(=O)Cc1c(C)n(C(=O)c2ccc(Cl)cc2)c2ccc(OC)cc12	83%	102%	39.6%	62.4%	28.2%	4.82% (active)	58.3%	26.4%
CC(C)(C)n1cc(-c2ccnc(NCCCNS(=O)(=O)c3cccc(F)c3)n2)c(-c2ccc(Cl)c(O)c2)n1	75.1%	95.6%	101%	116%	97.9%	88.6%	114%	92.9%
Oc1cccc2ccc(-c3nnc(SCc4ccc(O)c5ncccc45)o3)nc12	16%	15.9%	12%	19.2%	4.96% (active)	5.66% (active)	27.6%	8.28% (active)
COc1ccc(Cn2cc3c(c2-c2cc(OC)c(OC)c(OC)c2)CCc2c(CN4CCOCC4)noc2-3)cc1	61.5%	76.8%	-19.9% (active)	30.4%	16.8%	13.4%	21.3%	16.9%
CN1c2ccccc2Sc2cc(C=C(C#N)C#N)ccc21	92.6%	110%	103%	90.9%	54.6%	105%	97.3%	103%
